Screening results as filed in PubChem.
TbPYK inhibitor = inhibitors of Trypanosoma brucei pyruvate kinase; Q57TT1; TbPYK enzyme, Kinase-Glo Plus ATP luminescence, 45 min; Potency, µM (titrated, usually from 76.8 µM), usual class: inhibitors; 410,000 tested, 0.12% active; note: nearly all actives have a fitted effect of over 50% in size
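Activity of T. brucei pyruvate kinase was followed by Kinase-Glo Plus luminescence after the enzyme reacted 45 min at room temperature with 130 uM ADP (final) and substrate. Test compounds were added before ADP at multiple concentrations.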
RE007 growth inh = less growth of the S. pombe RE007 Vpr strain; Potency, µM (titrated, usually from 92.2 µM), usual class: inhibitors; AID 651644; S. pombe RE007 Vpr strain, BacTiter-Glo ATP luminescence, 24 h; 360,000 tested, 0.21% active; active = well fitted falling curve with a large enough effect; inconclusive = small, poorly fitted or top-dose-only effect; inactive = no such curve, though single readings can be large or run the other way; note: nearly all actives have a fitted effect of over 50% in size
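Fission yeast strain RE007, carrying one chromosomally integrated HIV-1 vpr copy, was seeded at OD 0.01 in PMG+AL medium with 23 nL pinned compound. After 24 h at 30 °C and 99% humidity, viability was read by BacTiter-Glo luminescence.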
Sm TGR inh = inhibitors of Schistosoma mansoni thioredoxin glutathione reductase | AID 485364 | Potency, µM (series often up to 114 µM), actives largely listed as inhibitors | 360,000 tested, 3% active | Q962Y6 | purified TGR, DTNB reduction, TNB absorbance 405 nm; note: nearly all actives have a fitted effect of over 60% in size
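Kinetic colorimetric format: TGR-catalysed, NADPH-driven DTNB reduction monitored via TNB absorbance. Enzyme dispensed at 20 nM; compound exposure 15 min at room temperature before reaction start.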
HCMV antiviral = inhibitors of human cytomegalovirus. 410,000 tested, 4.5% active. HFF cells, HCMV-luciferase reporter, 72 h; hits give low values. AID 1259415. activity change, negative = inhibition, % at 57.5 µM; in the data active = activity change below about -60%; inconclusive = no clear call, values can overlap the other calls; inactive = above about -39%
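Inhibition of viral replication was scored as loss of reporter luminescence in HFFs infected with HCMV-luciferase (MOI 1 PFU/cell) for 72 h; compounds tested at 2 doses, normalized to buffer and Salinomycin controls.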
Giardia FBPA inh-1 = Giardia lamblia aldolase inhibition; purified Giardia FBPA; Potency, µM (doses to about 59.6 µM), usual class: inhibitors; AID 2451; A8B2U2; 290,000 tested, 0.71% active; note: nearly all actives have a fitted effect of over 55% in size
Target sequence (A8B2U2 whole entry, looked up): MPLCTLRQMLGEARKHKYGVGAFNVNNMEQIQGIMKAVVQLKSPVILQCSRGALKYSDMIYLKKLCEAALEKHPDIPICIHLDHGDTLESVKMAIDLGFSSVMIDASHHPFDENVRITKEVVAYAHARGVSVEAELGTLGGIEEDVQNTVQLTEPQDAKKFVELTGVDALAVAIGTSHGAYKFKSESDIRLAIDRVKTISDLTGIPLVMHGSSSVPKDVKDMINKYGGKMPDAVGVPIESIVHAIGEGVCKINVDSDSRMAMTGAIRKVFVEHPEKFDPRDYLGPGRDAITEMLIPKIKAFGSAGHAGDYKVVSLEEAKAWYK
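40 nM FBPA preincubated 10 min at RT with compound (up to 57.5 uM final), then substrate plus GAPDH/TPI/NAD/arsenate coupling and diaphorase/resazurin added. Fluorescence read after 20 min at RT, 525/598 nm.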
FMDV inh = blocks foot and mouth disease virus; FMDV antiviral cell-based qHTS; Potency, µM (highest dose often 57.9 µM), usual class: inhibitors; 410,000 tested, 1.2% active; calls by dose curve; tested in HEK293T cells; note: read-out not given here; nearly all actives have a fitted effect of over 45% in size
Giardia growth = inhibitors of Giardia lamblia growth | shares compounds with Giardia FBPA inh-1 | Giardia lamblia trophozoite growth inhibition | Potency, µM (doses to about 57.5 µM), usual class: inhibitors | 1,500 tested, 5% active | AID 2785;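 note: trophozoites exposed to compound for 48 h at 37 °C; nearly all actives have a fitted effect of over 70% in size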
Mammal cell tox = counter-screen for Giardia aldolase inhibitors: mammalian cell toxicity; shares compounds with Giardia FBPA inh-1; mammalian cell viability counter-screen, qHTS; Potency, µM (top dose mostly 57.5 µM), hits mostly inhibitors; 1,500 tested, 4% active;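 note: Chinese hamster ovary cells used as mammalian cytotoxicity surrogate; viability measured as cellular ATP by luminescence; compound exposure lasted 48 h before reading; nearly all actives have a fitted effect of over 60% in size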
Giardia FBPA inh-2 = confirmation of Giardia fructose-bisphosphate aldolase inhibitors; shares compounds with Giardia FBPA inh-1; purified Giardia aldolase enzyme activity, qHTS; Potency, µM (highest dose often 57.5 µM), hits mostly inhibitors; 1,500 tested, 5% active; AID 2787; note: nearly all actives have a fitted effect of over 45% in size
Rabbit FBPA inh = selectivity test for Giardia aldolase inhibitors: rabbit aldolase; shares compounds with Giardia FBPA inh-1; Rabbit muscle FBPA enzyme inhibition, selectivity counter-screen; Potency, µM (doses to about 57.5 µM), actives largely listed as inhibitors; 1,500 tested, 4% active; note: nearly all actives have a fitted effect of over 60% in size
Target sequence (P00883 whole entry, looked up): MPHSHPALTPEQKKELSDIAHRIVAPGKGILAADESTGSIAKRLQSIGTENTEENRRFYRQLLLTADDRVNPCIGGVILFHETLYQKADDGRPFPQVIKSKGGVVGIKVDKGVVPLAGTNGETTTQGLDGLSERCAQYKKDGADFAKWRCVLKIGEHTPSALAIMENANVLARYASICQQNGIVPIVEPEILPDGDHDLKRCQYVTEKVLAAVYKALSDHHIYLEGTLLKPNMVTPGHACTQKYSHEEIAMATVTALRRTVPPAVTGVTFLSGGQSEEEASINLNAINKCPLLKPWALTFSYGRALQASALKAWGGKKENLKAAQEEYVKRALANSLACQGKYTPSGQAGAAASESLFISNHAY
GAPDH counter = GAPDH inhibition flagged for Giardia aldolase hits | shares compounds with Giardia FBPA inh-1 | GAPDH coupling enzyme counterscreen, biochemical, qHTS | Potency, µM (highest dose often 57.5 µM), actives largely listed as inhibitors | 1,500 tested, 6% active | AID 2795; note: nearly all actives have a fitted effect of over 55% in size
Of the large screens only hits and unclear results are named; the others gave an inactive call (follow-up assays come after a bar, where shown); [ ] = another dose, or the depositor's remark. An excerpt weighted towards active compounds, which were near 7.7% of everything screened. Unless noted, calls come from the whole dose curve; as a rule, active = well fitted curve in the direction sought with a large enough effect; inconclusive = small, poorly fitted or top-dose-only effect, or another doubt; inactive = no such curve, though single readings can be large; an effect the other way counts as inactive or inconclusive.

Cc1ccc(CNC(=O)C2CCN(S(=O)(=O)c3ccc4[nH]c(=O)ccc4c3)CC2)cc1	none (no result: RE007 growth inh, Giardia FBPA inh-1)
C/C(CC(=O)Nc1ccc(Cl)c(Cl)c1)=N\NC(N)=S	Giardia FBPA inh-1 10µM | Giardia growth inactive | Mammal cell tox inactive | Giardia FBPA inh-2 inactive | Rabbit FBPA inh inactive | GAPDH counter inactive
C=CCOc1ccccc1CN1CCCCCC1	Giardia FBPA inh-1 18µM | Giardia growth inactive | Mammal cell tox inactive | Giardia FBPA inh-2 inactive | Rabbit FBPA inh inactive | GAPDH counter inactive
O=C(CC1C(=O)OCC2CCCCN21)Nc1ccccc1C(F)(F)F (stereo not given)	Sm TGR inh inconclusive, Giardia FBPA inh-1 22.3µM | Giardia growth inactive | Mammal cell tox inactive | Giardia FBPA inh-2 inactive | Rabbit FBPA inh inactive | GAPDH counter inactive
Cc1ccc2oc3c(c(=O)c2c1)C(c1ccccc1F)N(CCCN(C)C)C3=O (stereo not given)	none (no result: RE007 growth inh, Giardia FBPA inh-1)
C=CCn1c(-c2ccoc2)n[nH]c1=S	TbPYK inhibitor inconclusive, Giardia FBPA inh-1 2.51µM | Giardia growth inconclusive | Mammal cell tox inactive | Giardia FBPA inh-2 inactive | Rabbit FBPA inh inactive | GAPDH counter inactive
COc1ccc(C)c2sc(N(Cc3cccnc3)C(C)=O)nc12	none (no result: RE007 growth inh, Giardia FBPA inh-1)
CN(C(=O)CO)c1c(I)c(C(=O)NCC(O)CO)c(I)c(C(=O)NCC(O)CO)c1I (stereo not given)	none (no result: RE007 growth inh, Sm TGR inh, HCMV antiviral, Giardia FBPA inh-1, FMDV inh)
C/C(CC(=O)Nc1ccc(Cl)cc1C(F)(F)F)=N\NC(N)=S	Giardia FBPA inh-1 20µM | Giardia growth inactive[10.4 µM] | Mammal cell tox inactive | Giardia FBPA inh-2 inactive | Rabbit FBPA inh inactive | GAPDH counter inactive
O=C(NCCCO)C(=O)NCC(c1ccc2c(c1)OCO2)N1CCOCC1 (stereo not given)	none (no result: RE007 growth inh, Giardia FBPA inh-1)
CN(C)c1ccc(CNC(=O)c2sc3ncccc3c2-n2cccc2)cc1	none (no result: RE007 growth inh, Giardia FBPA inh-1)
C=CCOc1ccccc1CN1CCSCC1	none
Nn1cnnc1N/N=C/c1cccc(Cl)c1Cl	Giardia FBPA inh-1 inconclusive | Giardia growth inactive | Mammal cell tox inactive | Giardia FBPA inh-2 9.19µM | Rabbit FBPA inh 11.6µM | GAPDH counter 14.6µM
Cc1ccc(CCNC(=O)CSCc2nc(-c3ccc(C)cc3)oc2C)cc1	none (no result: RE007 growth inh, Giardia FBPA inh-1)
CCc1nc2ccc(C(=O)NCc3cc(OC)ccc3OC)cc2nc1CC	none (no result: RE007 growth inh, Giardia FBPA inh-1)
O=c1cc(CN2CCN(Cc3ccccc3)CC2)c2ccc(O)c(O)c2o1	Sm TGR inh inconclusive, Giardia FBPA inh-1 17.8µM | Giardia growth inactive | Mammal cell tox inactive | Giardia FBPA inh-2 inconclusive | Rabbit FBPA inh inconclusive | GAPDH counter inactive
CSCCC(c1nnnn1C1CCCC1)N1CCC(n2c(=O)[nH]c3ccccc32)CC1 (stereo not given)	HCMV antiviral inconclusive (no result: Sm TGR inh, Giardia FBPA inh-1)
Cc1[nH]c(=S)[nH]c(=O)c1CCC1OCCO1	Giardia FBPA inh-1 7.08µM (no result: RE007 growth inh) | Giardia growth inactive | Mammal cell tox inactive | Giardia FBPA inh-2 inactive | Rabbit FBPA inh inactive | GAPDH counter inactive
CC(=O)Nc1cc(OC(C)=O)c2nonc2c1OC(C)=O	Sm TGR inh 8.9µM, HCMV antiviral -104, Giardia FBPA inh-1 0.045µM, FMDV inh inconclusive | Giardia growth inconclusive | Mammal cell tox 16µM | Giardia FBPA inh-2 3.5µM | Rabbit FBPA inh 4.5µM | GAPDH counter 2µM
CCc1nnc(N/N=C/c2ccc(N3CCC(C)CC3)c([N+](=O)[O-])c2)n1N	RE007 growth inh inconclusive, Giardia FBPA inh-1 7.06µM | Giardia growth inconclusive | Mammal cell tox inactive | Giardia FBPA inh-2 inconclusive | Rabbit FBPA inh inactive | GAPDH counter inactive
Nn1cnnc1N/N=C/c1ccc(F)cc1	Giardia FBPA inh-1 20µM | Giardia growth inactive | Mammal cell tox inactive | Giardia FBPA inh-2 inconclusive | Rabbit FBPA inh inactive | GAPDH counter inconclusive
CO[C@@H]1COC(=O)[C@@H](C)COC(=O)[C@@H](C)NC(=O)C/C=C\[C@@H]1C	none (no result: TbPYK inhibitor, RE007 growth inh, Sm TGR inh, HCMV antiviral, FMDV inh)
CCS(=O)(=O)N1CCc2cc(C(=O)NC(C)c3ccccc3)ccc21 (stereo not given)	none (no result: RE007 growth inh, Giardia FBPA inh-1)
CCCOc1ccc(CNC(=O)Cn2ncn3c(cc4sc(CC)cc43)c2=O)cc1	none (no result: RE007 growth inh, Giardia FBPA inh-1)
N[C@@H](CO)C(=O)NNCc1ccc(O)c(O)c1O	Giardia FBPA inh-1 5.01µM (no result: RE007 growth inh, Sm TGR inh, HCMV antiviral, FMDV inh) | Giardia growth inactive | Mammal cell tox inactive | Giardia FBPA inh-2 inconclusive | Rabbit FBPA inh inconclusive | GAPDH counter inconclusive
Nn1cnnc1N/N=C/c1ccc(Cl)c([N+](=O)[O-])c1	Sm TGR inh inconclusive, Giardia FBPA inh-1 12.6µM | Giardia growth inactive | Mammal cell tox inactive | Giardia FBPA inh-2 inconclusive | Rabbit FBPA inh inconclusive | GAPDH counter inconclusive
O=[N+]([O-])c1ccccc1/C=N/n1c(C(F)(F)F)n[nH]c1=S	TbPYK inhibitor inconclusive, RE007 growth inh inconclusive, Giardia FBPA inh-1 17.7µM | Giardia growth inactive[10.4 µM] | Mammal cell tox inactive | Giardia FBPA inh-2 inconclusive | Rabbit FBPA inh inconclusive | GAPDH counter inconclusive
CC(C)C[C@H]1CN([C@@H](CC(C)C)CN2CCC[C@@H]2CN2C(=S)NC[C@@H]2Cc2ccc(O)cc2)C(=S)N1CC1CCCCC1	none (no result: Sm TGR inh, Giardia FBPA inh-1)
CC(=O)c1ccc(N=Nc2c(C)[nH]n(-c3ccccc3)c2=O)cc1	Giardia FBPA inh-1 7.1µM | Giardia growth inconclusive | Mammal cell tox inactive | Giardia FBPA inh-2 inactive | Rabbit FBPA inh inactive | GAPDH counter inactive
Nn1cnnc1N/N=C/c1ccccc1C(F)(F)F	Giardia FBPA inh-1 inconclusive
CCOC(=O)c1ccc(N2C(=O)c3n[nH]c(C)c3C2c2ccc(OC)cc2)cc1 (stereo not given)	none
